Assay results reported in PubChem BioAssay AID1159580 (chemical genetic matrix, 2015).
“And” between values parts separate entries of the source, which are not always exact repeats. Equal entries are not always repeated. Screen size: about 5,500 compounds; about 2,000 (36%) were called active. Another 18% or so got no clear call; they are omitted. Cut-off read from the data, not from the text of the source: active = normalized growth mostly below about 0.91 (no sharp cut-off); inconclusive = no clear call, values can overlap the other calls; inactive = mostly above about 0.92. Some of the results follow.

Assay: chemical genetic growth profiling, strain panel (AID 1159580);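 note: tested at 20 µM; growth read once vehicle control cultures reached saturation at 30 °C; 1 = growth at the plate median or of vehicle wells; lower values mean less growth of the strain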
Conditions: S. cerevisiae deletion strains, growth OD

Measured: normalized growth

COc1c(O)cc2oc3cc(O)c(CC=C(C)C)c(O)c3c(=O)c2c1CC=C(C)C
inactive: locus YAL021C, strain ccr4, hits give low values 1 | locus YAL026C, strain drs2, hits give low values 0.982 | locus YAL030W, strain snc1, hits give low values 0.984 | locus YBR009C, strain hhf1, hits give low values 0.983 | locus YBR023C, strain chs3, hits give low values 0.923 | locus YBR171W, strain sec66, hits give low values 1.02 | locus YBR279W, strain paf1, hits give low values 0.968 | locus YCL011C, strain gbp2, hits give low values 0.912 | locus YCL016C, strain dcc1, hits give low values 0.957 | locus YCL061C, strain MRC1, hits give low values 0.991 | locus YCL069W, strain vba3, hits give low values 1.01 | locus YCR088W, strain abp1, hits give low values 1 | locus YDL005C, strain med2, hits give low values 1.05 | locus YDL040C, strain nat1, hits give low values 1 | locus YDL185W, strain tfp1, hits give low values 0.916 | locus YDR001C, strain nth1, hits give low values 1.01 | locus YDR297W, strain sur2, hits give low values 0.923 | locus YDR334W, strain swr1, hits give low values 0.999 | locus YDR335W, strain msn5, hits give low values 0.957 | locus YEL003W, strain gim4, hits give low values 0.937 | locus YEL037C, strain rad23, hits give low values 1 | locus YEL061C, strain CIN8 (second series), hits give low values 1.01 | locus YER016W, strain bim1, hits give low values 0.969 | locus YER110C, hits give low values 0.952 | locus YER111C, strain swi4, hits give low values 1.02 | locus YFR010W, strain ubp6, hits give low values 0.978 | locus YGL167C, strain pmr1, hits give low values 1.01 | locus YGL173C, strain kem1, hits give low values 0.979 | locus YGL227W, strain vid30, hits give low values 1 | locus YGL240W, strain doc1, hits give low values 0.887 | locus YGL253W, strain hxk2, hits give low values 0.99 | locus YGR252W, strain gcn5, hits give low values 0.833 | locus YHR013C, strain ard1, hits give low values 0.985 | locus YHR027C, strain rpn1, hits give low values 0.969 | locus YHR142W, strain chs7, hits give low values 0.89 | locus YIL073C, strain SPO22, hits give low values 0.695 | locus YJL092W, strain hpr5, hits give low values 1 | locus YJL115W, strain asf1, hits give low values 1.03 | locus YJL154C, strain vps35, hits give low values 1.04 | locus YJL168C, strain set2, hits give low values 0.948 | locus YJL187C, strain SWE1, hits give low values 0.936 | locus YJR066W, strain TOR1, hits give low values 0.891 | locus YKL009W, strain mrt4, hits give low values 0.885 | locus YKL068W, hits give low values 0.947 | locus YKL160W, strain elf1, hits give low values 0.904 | locus YKR026C, strain gcn3, hits give low values 1 | locus YKR091W, strain srl3, hits give low values 1.01 | locus YLL001W, strain dnm1, hits give low values 0.963 | locus YLL026W, hits give low values 1 | locus YLL041C, strain sdh2, hits give low values 0.986 | locus YLR102C, strain apc9, hits give low values 0.93 | locus YLR258W, strain gsy2, hits give low values 0.939 | locus YLR342W, strain FKS1, hits give low values 0.944 | locus YLR357W, strain rsc2, hits give low values 0.957 | locus YLR370C, strain arc18, hits give low values 0.982 | locus YLR384C, strain iki3, hits give low values 0.983 | locus YML124C, strain tub3, hits give low values 0.938 | locus YMR125W, strain sto1, hits give low values 1.01 | locus YMR129W, hits give low values 0.974 | locus YMR231W, strain pep5, hits give low values 1 | locus YNL183C, strain NPR1, hits give low values 0.887 | locus YNL209W, strain ssb2, hits give low values 0.968 | locus YNL248C, strain rpa49, hits give low values 0.994 | locus YNL322C, strain KRE1 (second series), hits give low values 0.995 | locus YNR049C, strain mso1, hits give low values 0.967 | locus YOL012C, strain htz1 0.271 | locus YOR001W, strain rrp6, hits give low values 0.916 | locus YOR070C, strain gyp1, hits give low values 0.95 | locus YOR080W, strain dia2, hits give low values 0.984 | locus YOR083W, strain WHI5, hits give low values 0.941 | locus YOR106W, strain vam3, hits give low values 0.916 | locus YOR265W, strain rbl2, hits give low values 0.964 | locus YOR270C, strain vph1, hits give low values 0.881 | locus YOR290C, strain snf2, hits give low values 0.912 | locus YOR316C, strain cot1, hits give low values 0.927 | locus YPL078C, strain atp4, hits give low values 0.991 | locus YPL106C, strain sse1, hits give low values 0.856 | locus YPL240C, strain hsp82, hits give low values 0.951 | locus YPR119W, strain clb2, hits give low values 0.931 | locus YPR141C, strain kar3, hits give low values 0.96
active: locus YAL013W, strain DEP1, hits give low values 0.346 | locus YBR021W, strain FUR4, hits give low values 0.578 | locus YBR229C, strain ROT2, hits give low values 0.913 | locus YBR231C, strain swc5, hits give low values 0.851 | locus YCL029C, strain bik1, hits give low values 0.773 | locus YDL035C, strain GPR1, hits give low values 0.611 | locus YDL074C, strain BRE1, hits give low values 0.242 | locus YDL101C, strain DUN1, hits give low values 0.633 | locus YDL192W, strain arf1, hits give low values 0.579 | locus YDR069C, strain doa4, hits give low values 0.89 | locus YDR101C, strain arx1, hits give low values 0.799 | locus YDR137W, strain rgp1, hits give low values 0.501 | locus YDR159W, strain sac3, hits give low values 0.749 | locus YDR162C, strain NBP2, hits give low values 0.543 | locus YDR195W, strain ref2 0.57 | locus YDR318W, strain mcm21, hits give low values 0.79 | locus YDR388W, hits give low values 0.833 | locus YDR392W, strain spt3, hits give low values 0.673 | locus YDR502C, strain sam2, hits give low values 0.771 | locus YEL061C, strain CIN8, hits give low values 0.68 | locus YER015W, strain faa2, hits give low values 0.901 | locus YER155C, strain BEM2 (second series), hits give low values 0.704 | locus YER155C, strain BEM2, hits give low values 0.388 | locus YER167W, strain BCK2, hits give low values 0.792 | locus YGL078C, strain dbp3, hits give low values 0.878 | locus YGL086W, strain mad1, hits give low values 0.681 | locus YGL248W, strain PDE1, hits give low values 0.67 | locus YGR135W, strain pre9, hits give low values 0.77 | locus YHR030C, strain SLT2, hits give low values 0.538 and 0.687 | locus YHR079C, strain IRE1 (second series), hits give low values 0.918 | locus YHR079C, strain IRE1, hits give low values 0.56 | locus YHR094C, strain hxt1, hits give low values 0.901 | locus YHR129C, strain ARP1, hits give low values 0.545 | locus YHR200W, strain rpn10, hits give low values 0.78 | locus YIL066C, strain RNR3, hits give low values 0.553 | locus YIL125W, strain kgd1, hits give low values 0.744 | locus YIR030C, strain dcg1, hits give low values 0.867 | locus YJL095W, strain BCK1, hits give low values 0.307 and 0.797 | locus YJL129C, strain trk1, hits give low values 0.774 | locus YJL134W, strain LCB3, hits give low values 0.833 | locus YJL164C, strain tpk1, hits give low values 0.894 | locus YJL166W, strain qcr8, hits give low values 0.819 | locus YJL187C, strain SWE1 (second series), hits give low values 0.518 | locus YJR043C, strain POL32, hits give low values 0.538 | locus YKL085W, strain MDH1 (second series), hits give low values 0.724 | locus YKL085W, strain MDH1, hits give low values 0.724 | locus YKL190W, strain CNB1, hits give low values 0.548 | locus YKR001C, strain vps1, hits give low values 0.365 | locus YLR027C, strain aat2, hits give low values 0.916 | locus YLR039C, strain RIC1, hits give low values 0.263 | locus YLR058C, strain SHM2, hits give low values 0.642 | locus YLR113W, strain HOG1, hits give low values 0.426 | locus YLR262C, strain YPT6 (second series), hits give low values 0.667 | locus YLR262C, strain YPT6, hits give low values 0.399 | locus YLR268W, strain sec22, hits give low values 0.704 | locus YLR320W, strain mms22, hits give low values 0.843 | locus YLR330W, strain CHS5, hits give low values 0.534 | locus YLR342W, strain FKS1 (second series), hits give low values 0.591 | locus YLR371W, strain rom2, hits give low values 0.358 | locus YLR418C, strain cdc73, hits give low values 0.259 | locus YML016C, strain PPZ1, hits give low values 0.674 | locus YML032C, strain rad52, hits give low values 0.838 | locus YMR058W, strain fet3, hits give low values 0.9 | locus YMR078C, strain ctf18, hits give low values 0.903 | locus YMR205C, strain PFK2, hits give low values 0.822 | locus YMR223W, strain ubp8, hits give low values 0.786 | locus YMR263W, strain SAP30, hits give low values 0.726 | locus YMR307W, strain GAS1, hits give low values 0.474 | locus YNL067W, strain RPL9B, hits give low values 0.719 | locus YNL071W, strain lat1, hits give low values 0.562 | locus YNL153C, strain GIM3, hits give low values 0.625 | locus YNL233W, strain BNI4, hits give low values 0.51 | locus YNL250W, strain rad50, hits give low values 0.862 | locus YNL271C, strain bni1, hits give low values 0.883 | locus YNL298W, strain CLA4, hits give low values 0.831 | locus YNL307C, strain MCK1, hits give low values 0.385 | locus YNR052C, strain pop2, hits give low values 0.781 | locus YOL006C, strain TOP1, hits give low values 0.279 | locus YOL147C, strain pex11, hits give low values 0.694 | locus YOR061W, strain CKA2, hits give low values 0.707 | locus YOR069W, strain VPS5, hits give low values 0.735 | locus YOR136W, strain idh2, hits give low values 0.899 | locus YOR144C, strain elg1, hits give low values 0.755 | locus YOR184W, strain ser1, hits give low values 0.331 | locus YOR231W, strain MKK1, hits give low values 0.531 | locus YPL051W, strain arl3, hits give low values 0.782 | locus YPL055C, strain LGE1, hits give low values 0.274 | locus YPL256C, strain CLN2, hits give low values 0.741 | locus YPR163C, strain tif3, hits give low values 0.544 | locus YPR167C, strain met16, hits give low values 0.786 | strain wtn01, hits give low values 0.697
